The source of these data is ChEMBL document CHEMBL1961873, “Compounds: GSK PKIS; Assays: Nanosyn kinase panel” (2012).

Test [1] addresses Sphingosine kinase 1 (Homo sapiens) (UniProt Q9NYA1). The note with it: at 1 µM.
In test [2] the target is T1, Sphingosine kinase 2 (Homo sapiens) (UniProt Q9NRA0).
T1 sequence (whole entry): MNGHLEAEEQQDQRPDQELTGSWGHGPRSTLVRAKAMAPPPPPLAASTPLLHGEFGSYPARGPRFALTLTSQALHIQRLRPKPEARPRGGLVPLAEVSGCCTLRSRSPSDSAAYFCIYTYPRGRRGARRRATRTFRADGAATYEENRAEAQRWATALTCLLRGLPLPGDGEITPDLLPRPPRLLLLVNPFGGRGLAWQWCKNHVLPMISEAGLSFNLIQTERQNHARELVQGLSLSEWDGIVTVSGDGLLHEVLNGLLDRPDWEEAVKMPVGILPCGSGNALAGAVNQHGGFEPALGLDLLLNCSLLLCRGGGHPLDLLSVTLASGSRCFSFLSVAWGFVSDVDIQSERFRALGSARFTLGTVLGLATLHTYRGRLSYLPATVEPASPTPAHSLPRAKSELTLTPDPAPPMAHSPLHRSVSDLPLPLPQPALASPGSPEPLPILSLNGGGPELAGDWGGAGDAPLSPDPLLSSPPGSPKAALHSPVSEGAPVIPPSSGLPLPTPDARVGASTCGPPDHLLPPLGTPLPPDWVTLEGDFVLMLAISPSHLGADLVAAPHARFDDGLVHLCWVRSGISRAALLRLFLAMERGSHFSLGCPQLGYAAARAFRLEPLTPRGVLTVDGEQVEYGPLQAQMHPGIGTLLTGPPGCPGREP
To be noted: at 0.1 µM.

Test [3] addresses T1, Sphingosine kinase 2 (Homo sapiens). To be noted: at 1 µM.
Test [4] deals with Casein kinase II subunit alpha (Homo sapiens) (UniProt P68400). To be noted: at 0.1 µM.
Chain of Casein kinase II subunit alpha (Homo sapiens) (P68400 whole entry, looked up): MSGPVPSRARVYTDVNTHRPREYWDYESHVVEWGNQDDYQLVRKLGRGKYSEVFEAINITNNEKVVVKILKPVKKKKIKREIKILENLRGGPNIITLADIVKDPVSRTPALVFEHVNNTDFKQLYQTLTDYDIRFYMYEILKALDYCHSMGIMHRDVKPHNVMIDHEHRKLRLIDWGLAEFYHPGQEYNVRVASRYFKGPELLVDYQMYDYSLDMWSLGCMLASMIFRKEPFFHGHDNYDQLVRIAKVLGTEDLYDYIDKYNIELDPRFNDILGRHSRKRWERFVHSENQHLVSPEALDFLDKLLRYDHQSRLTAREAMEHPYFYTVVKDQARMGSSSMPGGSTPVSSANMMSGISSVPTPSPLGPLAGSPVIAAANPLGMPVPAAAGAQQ
For test [5] the target is unchanged. The note with it: at 1 µM.
The target in test [6] is T2, Inhibitor of nuclear factor kappa-B kinase subunit alpha (Homo sapiens) (UniProt O15111).
T2 sequence (whole entry): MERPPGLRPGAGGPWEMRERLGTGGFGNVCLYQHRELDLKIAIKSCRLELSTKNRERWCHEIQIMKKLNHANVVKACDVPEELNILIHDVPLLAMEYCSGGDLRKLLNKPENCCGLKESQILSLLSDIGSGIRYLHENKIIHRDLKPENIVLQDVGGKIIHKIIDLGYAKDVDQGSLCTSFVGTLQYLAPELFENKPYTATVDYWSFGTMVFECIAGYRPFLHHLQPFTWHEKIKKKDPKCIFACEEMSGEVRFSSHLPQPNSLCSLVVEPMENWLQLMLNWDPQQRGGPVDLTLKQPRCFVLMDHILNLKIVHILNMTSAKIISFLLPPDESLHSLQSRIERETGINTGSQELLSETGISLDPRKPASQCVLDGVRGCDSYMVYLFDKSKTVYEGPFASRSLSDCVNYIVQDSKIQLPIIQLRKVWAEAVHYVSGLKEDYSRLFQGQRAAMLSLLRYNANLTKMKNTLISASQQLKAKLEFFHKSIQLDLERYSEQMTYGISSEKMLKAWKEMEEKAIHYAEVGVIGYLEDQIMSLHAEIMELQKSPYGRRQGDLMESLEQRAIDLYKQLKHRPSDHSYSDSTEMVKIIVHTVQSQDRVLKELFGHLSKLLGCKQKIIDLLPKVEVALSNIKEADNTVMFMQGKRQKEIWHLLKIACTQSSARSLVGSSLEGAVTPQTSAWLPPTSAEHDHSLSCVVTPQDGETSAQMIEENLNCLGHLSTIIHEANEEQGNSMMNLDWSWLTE
To be noted: at 0.1 µM.

The target of test [7] is T2, Inhibitor of nuclear factor kappa-B kinase subunit alpha (Homo sapiens). The note with it: at 1 µM.
For test [8], the target named is T3, Inhibitor of nuclear factor kappa-B kinase subunit beta (Homo sapiens) (UniProt O14920).
T3 sequence (whole entry): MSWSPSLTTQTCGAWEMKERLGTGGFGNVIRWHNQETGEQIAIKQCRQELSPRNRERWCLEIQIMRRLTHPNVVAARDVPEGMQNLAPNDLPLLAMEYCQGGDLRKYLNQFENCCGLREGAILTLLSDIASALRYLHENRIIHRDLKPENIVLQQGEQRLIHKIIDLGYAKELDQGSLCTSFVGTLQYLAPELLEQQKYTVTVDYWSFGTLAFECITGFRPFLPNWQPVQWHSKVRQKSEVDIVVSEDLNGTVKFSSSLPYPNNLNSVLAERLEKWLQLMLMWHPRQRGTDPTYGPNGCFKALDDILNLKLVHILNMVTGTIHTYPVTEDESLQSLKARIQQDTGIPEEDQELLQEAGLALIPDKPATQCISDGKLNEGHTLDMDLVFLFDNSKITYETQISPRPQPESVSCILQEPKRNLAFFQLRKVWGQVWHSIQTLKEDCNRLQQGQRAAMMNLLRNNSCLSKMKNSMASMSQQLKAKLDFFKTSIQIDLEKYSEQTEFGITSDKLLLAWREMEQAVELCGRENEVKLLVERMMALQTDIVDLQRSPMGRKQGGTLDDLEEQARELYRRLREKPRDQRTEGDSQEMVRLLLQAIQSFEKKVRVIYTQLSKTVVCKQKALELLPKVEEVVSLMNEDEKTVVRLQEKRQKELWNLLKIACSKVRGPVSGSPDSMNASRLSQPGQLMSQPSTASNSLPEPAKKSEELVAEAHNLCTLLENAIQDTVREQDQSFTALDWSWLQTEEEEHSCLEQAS
The note with it: at 0.1 µM.

In test [9] the target is T3, Inhibitor of nuclear factor kappa-B kinase subunit beta (Homo sapiens). The note with it: at 1 µM.
For test [10], the target named is T4, Inhibitor of nuclear factor kappa-B kinase subunit epsilon (Homo sapiens) (UniProt Q14164).
T4 sequence (whole entry): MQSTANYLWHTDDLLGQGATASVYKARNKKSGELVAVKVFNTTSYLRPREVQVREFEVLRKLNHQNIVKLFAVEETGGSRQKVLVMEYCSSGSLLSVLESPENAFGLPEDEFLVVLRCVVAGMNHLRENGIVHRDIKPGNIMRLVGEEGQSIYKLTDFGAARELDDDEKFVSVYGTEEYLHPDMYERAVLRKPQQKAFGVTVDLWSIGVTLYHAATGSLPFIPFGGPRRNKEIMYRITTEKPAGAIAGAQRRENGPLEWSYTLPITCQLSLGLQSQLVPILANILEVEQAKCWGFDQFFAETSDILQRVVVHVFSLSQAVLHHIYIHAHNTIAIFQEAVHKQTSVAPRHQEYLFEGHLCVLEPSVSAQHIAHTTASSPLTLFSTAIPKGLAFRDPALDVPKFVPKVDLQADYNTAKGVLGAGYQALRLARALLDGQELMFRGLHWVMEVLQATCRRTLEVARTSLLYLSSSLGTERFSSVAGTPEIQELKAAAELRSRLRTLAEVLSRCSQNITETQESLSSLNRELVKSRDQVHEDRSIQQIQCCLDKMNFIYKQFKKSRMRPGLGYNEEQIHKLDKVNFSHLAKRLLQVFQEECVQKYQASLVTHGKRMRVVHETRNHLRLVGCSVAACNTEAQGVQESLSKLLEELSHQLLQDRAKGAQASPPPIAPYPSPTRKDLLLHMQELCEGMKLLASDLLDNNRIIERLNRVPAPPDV
The note with it: at 0.1 µM.

Test [11] concerns the target T4, Inhibitor of nuclear factor kappa-B kinase subunit epsilon (Homo sapiens). The note with it: at 1 µM.
In test [12] the target is T5, Serine/threonine-protein kinase Nek1 (Homo sapiens) (UniProt Q96PY6).
T5 sequence (whole entry): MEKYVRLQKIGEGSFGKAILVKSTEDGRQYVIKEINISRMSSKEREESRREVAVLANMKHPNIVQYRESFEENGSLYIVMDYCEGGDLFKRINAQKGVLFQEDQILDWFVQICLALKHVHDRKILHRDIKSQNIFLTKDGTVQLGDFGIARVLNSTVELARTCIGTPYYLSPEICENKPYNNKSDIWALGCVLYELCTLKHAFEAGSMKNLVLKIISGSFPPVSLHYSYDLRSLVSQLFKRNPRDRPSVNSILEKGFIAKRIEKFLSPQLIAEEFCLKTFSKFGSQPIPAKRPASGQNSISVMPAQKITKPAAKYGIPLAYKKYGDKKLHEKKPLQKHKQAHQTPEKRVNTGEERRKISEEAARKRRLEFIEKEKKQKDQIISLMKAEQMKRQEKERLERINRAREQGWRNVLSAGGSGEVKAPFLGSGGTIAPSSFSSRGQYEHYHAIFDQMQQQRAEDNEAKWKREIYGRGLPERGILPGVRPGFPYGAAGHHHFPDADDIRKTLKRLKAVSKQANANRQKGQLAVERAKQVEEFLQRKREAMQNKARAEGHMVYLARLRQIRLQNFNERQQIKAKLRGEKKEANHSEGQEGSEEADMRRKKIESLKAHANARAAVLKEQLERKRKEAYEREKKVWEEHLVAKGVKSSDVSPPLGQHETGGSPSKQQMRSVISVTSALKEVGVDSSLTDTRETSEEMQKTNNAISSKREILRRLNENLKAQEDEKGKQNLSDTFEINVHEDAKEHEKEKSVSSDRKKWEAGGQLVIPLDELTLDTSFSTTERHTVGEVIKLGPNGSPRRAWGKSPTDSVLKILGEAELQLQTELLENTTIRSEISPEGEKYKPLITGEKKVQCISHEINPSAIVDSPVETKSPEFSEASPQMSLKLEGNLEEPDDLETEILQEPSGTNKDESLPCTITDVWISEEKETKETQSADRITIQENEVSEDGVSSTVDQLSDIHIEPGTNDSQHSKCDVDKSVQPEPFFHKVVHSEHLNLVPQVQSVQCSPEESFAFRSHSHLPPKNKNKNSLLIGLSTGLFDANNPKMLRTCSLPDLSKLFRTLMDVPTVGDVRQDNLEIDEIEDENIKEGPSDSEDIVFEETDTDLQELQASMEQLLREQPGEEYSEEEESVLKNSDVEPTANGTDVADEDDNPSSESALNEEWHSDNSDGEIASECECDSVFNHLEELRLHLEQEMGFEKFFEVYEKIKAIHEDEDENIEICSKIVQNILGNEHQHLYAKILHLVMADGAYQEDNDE
To be noted: at 0.1 µM.

For test [13], the target named is T5, Serine/threonine-protein kinase Nek1 (Homo sapiens). The note with it: at 1 µM.
Test [14] has as its target T6, Serine/threonine-protein kinase Nek2 (Homo sapiens) (UniProt P51955).
T6 sequence (whole entry): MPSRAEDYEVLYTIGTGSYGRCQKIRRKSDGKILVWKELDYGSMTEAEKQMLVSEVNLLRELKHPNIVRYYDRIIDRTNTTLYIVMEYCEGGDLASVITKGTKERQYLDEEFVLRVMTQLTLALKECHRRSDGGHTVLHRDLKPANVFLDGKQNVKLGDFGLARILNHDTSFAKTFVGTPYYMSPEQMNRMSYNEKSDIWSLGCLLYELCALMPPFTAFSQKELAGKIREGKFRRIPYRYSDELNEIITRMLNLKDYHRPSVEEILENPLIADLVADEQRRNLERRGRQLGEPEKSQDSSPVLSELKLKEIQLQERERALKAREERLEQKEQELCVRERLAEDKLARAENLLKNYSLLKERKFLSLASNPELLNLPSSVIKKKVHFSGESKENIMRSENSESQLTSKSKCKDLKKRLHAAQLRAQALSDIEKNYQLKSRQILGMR
To be noted: at 0.1 µM.

The target in test [15] is T6, Serine/threonine-protein kinase Nek2 (Homo sapiens). To be noted: at 1 µM.
Test [16] concerns the target Serine/threonine-protein kinase Nek6 (Homo sapiens) (UniProt Q9HC98). To be noted: at 0.1 µM.
Test [17] shares this target. The note with it: at 1 µM.
In test [18] the target is Serine/threonine-protein kinase Nek7 (Homo sapiens) (UniProt Q8TDX7). To be noted: at 0.1 µM.
Chain of Serine/threonine-protein kinase Nek7 (Homo sapiens) (Q8TDX7 whole entry, looked up): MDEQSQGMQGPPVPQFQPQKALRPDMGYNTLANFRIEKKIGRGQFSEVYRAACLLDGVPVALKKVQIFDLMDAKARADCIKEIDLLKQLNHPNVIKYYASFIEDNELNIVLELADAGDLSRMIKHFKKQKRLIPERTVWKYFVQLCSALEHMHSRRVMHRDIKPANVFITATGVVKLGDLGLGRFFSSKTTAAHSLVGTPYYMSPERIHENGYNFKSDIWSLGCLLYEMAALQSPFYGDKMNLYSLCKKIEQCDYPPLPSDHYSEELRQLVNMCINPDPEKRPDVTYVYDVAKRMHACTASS
The target is the same in test [19]. The note with it: at 1 µM.
For test [20], the target named is T7, Serine/threonine-protein kinase Nek9 (Homo sapiens) (UniProt Q8TD19).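 Note: reported value is the mean percent inhibition of NEK9.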
T7 sequence (whole entry): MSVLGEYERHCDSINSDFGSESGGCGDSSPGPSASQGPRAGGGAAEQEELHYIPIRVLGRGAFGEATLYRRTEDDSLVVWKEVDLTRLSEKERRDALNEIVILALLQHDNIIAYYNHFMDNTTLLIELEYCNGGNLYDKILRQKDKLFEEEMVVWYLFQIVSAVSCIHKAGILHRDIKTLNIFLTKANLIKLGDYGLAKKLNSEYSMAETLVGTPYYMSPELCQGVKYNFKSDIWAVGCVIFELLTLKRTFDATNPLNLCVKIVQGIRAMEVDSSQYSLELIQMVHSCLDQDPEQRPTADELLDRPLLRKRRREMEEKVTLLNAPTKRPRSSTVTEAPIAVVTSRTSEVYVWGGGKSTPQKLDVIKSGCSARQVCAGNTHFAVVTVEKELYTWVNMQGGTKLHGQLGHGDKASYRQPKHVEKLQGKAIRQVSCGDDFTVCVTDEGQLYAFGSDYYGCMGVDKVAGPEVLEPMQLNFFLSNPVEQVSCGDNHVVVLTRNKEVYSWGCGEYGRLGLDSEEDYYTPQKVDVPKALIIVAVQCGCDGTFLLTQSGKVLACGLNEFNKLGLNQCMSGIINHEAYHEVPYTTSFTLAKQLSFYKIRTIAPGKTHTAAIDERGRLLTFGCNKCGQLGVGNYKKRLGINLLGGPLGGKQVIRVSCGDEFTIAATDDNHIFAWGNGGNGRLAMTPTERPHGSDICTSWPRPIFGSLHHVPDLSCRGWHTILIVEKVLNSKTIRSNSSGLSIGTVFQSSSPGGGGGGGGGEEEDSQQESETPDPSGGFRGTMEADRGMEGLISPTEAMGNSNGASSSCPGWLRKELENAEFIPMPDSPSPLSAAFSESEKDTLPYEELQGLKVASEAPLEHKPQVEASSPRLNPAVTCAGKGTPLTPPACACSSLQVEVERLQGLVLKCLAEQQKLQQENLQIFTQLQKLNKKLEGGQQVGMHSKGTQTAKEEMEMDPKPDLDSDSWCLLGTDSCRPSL
The note with it: at 0.1 µM.

One may read the inhibition as the change of the read-out against control, counted positive when it falls.

Chain of Serine/threonine-protein kinase Nek6 (Homo sapiens) (Q9HC98 whole entry): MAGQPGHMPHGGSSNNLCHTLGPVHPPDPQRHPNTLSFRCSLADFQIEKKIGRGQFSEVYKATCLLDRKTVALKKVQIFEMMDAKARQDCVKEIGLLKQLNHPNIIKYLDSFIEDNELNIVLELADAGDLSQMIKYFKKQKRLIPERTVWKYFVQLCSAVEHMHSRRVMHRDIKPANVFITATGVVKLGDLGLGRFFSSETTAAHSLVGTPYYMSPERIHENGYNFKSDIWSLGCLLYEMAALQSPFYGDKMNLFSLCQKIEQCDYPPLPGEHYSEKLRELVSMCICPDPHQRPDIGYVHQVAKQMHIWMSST
Chain of Sphingosine kinase 1 (Homo sapiens) (Q9NYA1 whole entry): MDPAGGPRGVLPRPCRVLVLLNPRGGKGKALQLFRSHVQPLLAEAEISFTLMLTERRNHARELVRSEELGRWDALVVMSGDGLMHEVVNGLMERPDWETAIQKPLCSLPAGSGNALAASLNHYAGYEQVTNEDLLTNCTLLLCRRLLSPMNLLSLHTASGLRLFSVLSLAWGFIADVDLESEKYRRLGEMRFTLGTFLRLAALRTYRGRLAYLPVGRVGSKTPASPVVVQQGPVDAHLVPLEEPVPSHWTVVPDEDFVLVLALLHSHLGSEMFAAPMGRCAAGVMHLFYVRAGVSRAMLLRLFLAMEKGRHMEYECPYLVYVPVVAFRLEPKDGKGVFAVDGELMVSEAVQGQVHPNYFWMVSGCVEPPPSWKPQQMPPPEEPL

`COc1cc2c(cc1Nc1nc(Nc3cccc(F)c3C(N)=O)c3cc[nH]c3n1)N(C(=O)CN1CCN(C(C)C)CC1)CC2`: the inhibition in test [1] was 1.21%; in test [2] it was -0.45%; in [3], -0.67%; in test [4] it was 6.72%; in [5], 10.1%; in [6], 2.84%. Moreover, the inhibition came to 4.05% in test [7]; 5.51% in test [8]; 1.47% in [9]; 3.12% in [10]; 2.31% in test [11]; 2.53% in test [12]. Also, the inhibition was found to be 6.64% in [13]; 2.3% in [14]; 2.17% in test [15]; 1.18% in [16]; 1.05% in test [17]; 3.3% in test [18]. For the same compound, the results for the inhibition in test [19] and in test [20] were 6.3% and 0.4%, respectively.
